Measurements taken from PubChem BioAssay AID1159580 (chemical genetic matrix, 2015).
Hit rate of the full screen: of about 5,500 compounds, about 2,000 (36%) were called active. Not shown: some 18% with an inconclusive outcome. Rule as the data show it: active = normalized growth mostly below about 0.91 (no sharp cut-off); inconclusive = no clear call, values can overlap the other calls; inactive = mostly above about 0.92. The list shows a part of the results.

Test: chemical genetic growth profiling, strain panel (AID 1159580);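 also: tested at 20 µM; growth read once vehicle control cultures reached saturation at 30 °C; 1 = growth at the plate median or of vehicle wells; lower values mean less growth of the strain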
Conditions: growth OD

Measured: normalized growth

COc1cc(-c2coc3cc(O[C@@H]4O[C@H](CO)[C@@H](O)[C@H](O)[C@H]4O)c(OC)c(O)c3c2=O)cc(O)c1OC
inactive: S. cerevisiae deletion strains, locus YJR066W, strain TOR1, active compounds read low 0.988 | S. cerevisiae deletion strains, locus YKL009W, strain mrt4, active compounds read low 1.02 | S. cerevisiae deletion strains, locus YKL068W, active compounds read low 0.995 | S. cerevisiae deletion strains, locus YKL085W, strain MDH1 (second series), active compounds read low 0.997 | S. cerevisiae deletion strains, locus YKL085W, strain MDH1, active compounds read low 0.997 | S. cerevisiae deletion strains, locus YKL160W, strain elf1, active compounds read low 0.993 | S. cerevisiae deletion strains, locus YKR001C, strain vps1, active compounds read low 1.01 | S. cerevisiae deletion strains, locus YKR026C, strain gcn3, active compounds read low 0.997 | S. cerevisiae deletion strains, locus YKR091W, strain srl3, active compounds read low 1 | S. cerevisiae deletion strains, locus YLL001W, strain dnm1, active compounds read low 0.965 | S. cerevisiae deletion strains, locus YLL026W, active compounds read low 0.995 | S. cerevisiae deletion strains, locus YLL041C, strain sdh2, active compounds read low 1 | S. cerevisiae deletion strains, locus YLR027C, strain aat2, active compounds read low 0.997 | S. cerevisiae deletion strains, locus YLR039C, strain RIC1, active compounds read low 1.02 | S. cerevisiae deletion strains, locus YLR058C, strain SHM2, active compounds read low 1.01 | S. cerevisiae deletion strains, locus YLR102C, strain apc9, active compounds read low 0.994 | S. cerevisiae deletion strains, locus YLR113W, strain HOG1, active compounds read low 0.975 | S. cerevisiae deletion strains, locus YLR221C, strain rsa3, active compounds read low 0.993 | S. cerevisiae deletion strains, locus YLR258W, strain gsy2, active compounds read low 0.984 | S. cerevisiae deletion strains, locus YLR262C, strain YPT6 (second series), active compounds read low 1 | S. cerevisiae deletion strains, locus YLR262C, strain YPT6, active compounds read low 1 | S. cerevisiae deletion strains, locus YLR268W, strain sec22, active compounds read low 1.03 | S. cerevisiae deletion strains, locus YLR320W, strain mms22, active compounds read low 0.986 | S. cerevisiae deletion strains, locus YLR330W, strain CHS5, active compounds read low 1.01 | S. cerevisiae deletion strains, locus YLR342W, strain FKS1 (second series), active compounds read low 1.05 | S. cerevisiae deletion strains, locus YLR342W, strain FKS1, active compounds read low 0.994 | S. cerevisiae deletion strains, locus YLR357W, strain rsc2, active compounds read low 0.956 | S. cerevisiae deletion strains, locus YLR370C, strain arc18, active compounds read low 1 | S. cerevisiae deletion strains, locus YLR371W, strain rom2, active compounds read low 1.01 | S. cerevisiae deletion strains, locus YLR384C, strain iki3, active compounds read low 0.988 | S. cerevisiae deletion strains, locus YLR418C, strain cdc73, active compounds read low 1.02 | S. cerevisiae deletion strains, locus YML016C, strain PPZ1, active compounds read low 0.981 | S. cerevisiae deletion strains, locus YML032C, strain rad52, active compounds read low 1.01 | S. cerevisiae deletion strains, locus YML120C, strain ndi1, active compounds read low 0.99 | S. cerevisiae deletion strains, locus YML124C, strain tub3, active compounds read low 0.99 | S. cerevisiae deletion strains, locus YMR058W, strain fet3, active compounds read low 0.998 | S. cerevisiae deletion strains, locus YMR078C, strain ctf18, active compounds read low 0.981 | S. cerevisiae deletion strains, locus YMR125W, strain sto1, active compounds read low 0.99 | S. cerevisiae deletion strains, locus YMR129W, active compounds read low 0.996 | S. cerevisiae deletion strains, locus YMR205C, strain PFK2, active compounds read low 0.981 | S. cerevisiae deletion strains, locus YMR223W, strain ubp8, active compounds read low 1 | S. cerevisiae deletion strains, locus YMR231W, strain pep5, active compounds read low 0.997 | S. cerevisiae deletion strains, locus YMR307W, strain GAS1, active compounds read low 1.04 | S. cerevisiae deletion strains, locus YNL067W, strain RPL9B, active compounds read low 0.994 | S. cerevisiae deletion strains, locus YNL071W, strain lat1, active compounds read low 1.01 | S. cerevisiae deletion strains, locus YNL128W, strain TEP1, active compounds read low 1.01 | S. cerevisiae deletion strains, locus YNL183C, strain NPR1, active compounds read low 0.962 | S. cerevisiae deletion strains, locus YNL209W, strain ssb2, active compounds read low 0.989 | S. cerevisiae deletion strains, locus YNL233W, strain BNI4, active compounds read low 1 | S. cerevisiae deletion strains, locus YNL248C, strain rpa49, active compounds read low 0.988 | S. cerevisiae deletion strains, locus YNL250W, strain rad50, active compounds read low 0.964 | S. cerevisiae deletion strains, locus YNL271C, strain bni1, active compounds read low 0.978 | S. cerevisiae deletion strains, locus YNL298W, strain CLA4, active compounds read low 0.989 | S. cerevisiae deletion strains, locus YNL307C, strain MCK1, active compounds read low 0.99 | S. cerevisiae deletion strains, locus YNL322C, strain KRE1 (second series), active compounds read low 0.977 | S. cerevisiae deletion strains, locus YNR049C, strain mso1, active compounds read low 1.01 | S. cerevisiae deletion strains, locus YNR052C, strain pop2, active compounds read low 0.964 | S. cerevisiae deletion strains, locus YOL012C, strain htz1 0.807 | S. cerevisiae deletion strains, locus YOL147C, strain pex11, active compounds read low 1.01 | S. cerevisiae deletion strains, locus YOR001W, strain rrp6, active compounds read low 0.948 | S. cerevisiae deletion strains, locus YOR061W, strain CKA2, active compounds read low 0.999 | S. cerevisiae deletion strains, locus YOR069W, strain VPS5, active compounds read low 0.986 | S. cerevisiae deletion strains, locus YOR070C, strain gyp1, active compounds read low 1.01 | S. cerevisiae deletion strains, locus YOR080W, strain dia2, active compounds read low 0.988 | S. cerevisiae deletion strains, locus YOR083W, strain WHI5, active compounds read low 1.02 | S. cerevisiae deletion strains, locus YOR106W, strain vam3, active compounds read low 0.98 | S. cerevisiae deletion strains, locus YOR136W, strain idh2, active compounds read low 0.992 | S. cerevisiae deletion strains, locus YOR144C, strain elg1, active compounds read low 0.996 | S. cerevisiae deletion strains, locus YOR184W, strain ser1, active compounds read low 1.05 | S. cerevisiae deletion strains, locus YOR231W, strain MKK1, active compounds read low 1.05 | S. cerevisiae deletion strains, locus YOR265W, strain rbl2, active compounds read low 1.01 | S. cerevisiae deletion strains, locus YOR270C, strain vph1, active compounds read low 1.02 | S. cerevisiae deletion strains, locus YOR290C, strain snf2, active compounds read low 1 | S. cerevisiae deletion strains, locus YOR316C, strain cot1, active compounds read low 0.985 | S. cerevisiae deletion strains, locus YPL051W, strain arl3, active compounds read low 0.961 | S. cerevisiae deletion strains, locus YPL055C, strain LGE1, active compounds read low 1.05 | S. cerevisiae deletion strains, locus YPL078C, strain atp4, active compounds read low 0.993 | S. cerevisiae deletion strains, locus YPL106C, strain sse1, active compounds read low 0.962 | S. cerevisiae deletion strains, locus YPL240C, strain hsp82, active compounds read low 1 | S. cerevisiae deletion strains, locus YPL256C, strain CLN2, active compounds read low 1.02 | S. cerevisiae deletion strains, locus YPR119W, strain clb2, active compounds read low 0.982 | S. cerevisiae deletion strains, locus YPR141C, strain kar3, active compounds read low 0.977 | S. cerevisiae deletion strains, locus YPR163C, strain tif3, active compounds read low 0.986 | S. cerevisiae deletion strains, locus YPR167C, strain met16, active compounds read low 0.993 | S. cerevisiae deletion strains, strain wtn01, active compounds read low 1.01 | S. cerevisiae strains, strain wild type, active compounds read low 1.01
